# PubChem BioAssay (NCATS)
# Several values for one entry are separate records, joined by “and”; a condition that tells them apart may be missing. Equal values may be shown once. A number with no mark means an inactive call. Inconclusive results are not listed. Entries that show only a call come without a potency. Activity calls are given as the source filed them. Unless noted, calls come from the whole dose curve; as a rule, active = well fitted curve in the direction sought with a large enough effect; inconclusive = small, poorly fitted or top-dose-only effect, or another doubt; inactive = no such curve, though single readings can be large; an effect the other way counts as inactive or inconclusive.
# Legend:
# [1] = NS1 protein of Zika virus - qHTS assay to identify small molecule inhibitors in human HEK 293 cells (AID 1347053); note: nearly all actives have a fitted effect of over 55% in size
# Outline: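 HEK 293; 20 h pre-culture, 37 C/5% CO2; cpd 1 h pre-infection; ZIKV MR766, MOI = 0.5, 24 h, 37 C; TR-FRET NS1 readout (two anti-NS1 Abs); norm. to no-virus vs infected.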
# [2] = target: T1, Tyrosine-protein phosphatase non-receptor type substrate 1 (Homo sapiens) + Leukocyte surface antigen CD47 (Homo sapiens) (UniProt P78324+Q08722); experiment: CD47-SIRPalpha protein protein interaction - LANCE assay qHTS validation (AID 1347057; active = well fitted curve in the direction sought with a large enough effect in the signal ratio, with a control signal flat, not every such curve was filed as active; the % refers to the signal ratio)
# T1 sequence (P78324 whole entry, looked up): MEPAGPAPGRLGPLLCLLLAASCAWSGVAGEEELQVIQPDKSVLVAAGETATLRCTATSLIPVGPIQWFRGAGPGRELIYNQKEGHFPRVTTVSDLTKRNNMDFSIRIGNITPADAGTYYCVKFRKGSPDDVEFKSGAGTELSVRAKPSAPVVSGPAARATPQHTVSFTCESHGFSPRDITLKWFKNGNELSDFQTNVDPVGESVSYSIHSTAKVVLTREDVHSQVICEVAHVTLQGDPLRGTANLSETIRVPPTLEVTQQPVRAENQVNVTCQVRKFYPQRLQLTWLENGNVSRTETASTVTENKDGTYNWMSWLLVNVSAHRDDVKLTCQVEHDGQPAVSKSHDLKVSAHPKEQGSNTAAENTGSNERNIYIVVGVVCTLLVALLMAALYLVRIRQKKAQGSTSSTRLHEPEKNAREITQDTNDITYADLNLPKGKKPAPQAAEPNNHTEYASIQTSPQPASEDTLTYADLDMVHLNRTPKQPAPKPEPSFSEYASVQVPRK
# T1 sequence (Q08722 whole entry, looked up): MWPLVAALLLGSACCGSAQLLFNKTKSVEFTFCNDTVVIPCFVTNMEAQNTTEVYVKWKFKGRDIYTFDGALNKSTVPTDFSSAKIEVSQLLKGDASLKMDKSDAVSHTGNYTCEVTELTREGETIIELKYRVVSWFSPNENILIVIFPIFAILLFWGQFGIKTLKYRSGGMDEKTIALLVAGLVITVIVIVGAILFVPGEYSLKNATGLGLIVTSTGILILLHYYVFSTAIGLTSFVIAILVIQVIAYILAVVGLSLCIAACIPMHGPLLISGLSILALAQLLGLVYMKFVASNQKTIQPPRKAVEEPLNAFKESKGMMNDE
# Outline: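 First, His-tagged CD47 and Eu-labelled anti-His antibody met the compound for 30 min; next, site-specifically biotinylated SIRPalpha was added for 30 min; finally streptavidin-APC was added before reading the TR-FRET ratio.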
# [3] = target: T1, Tyrosine-protein phosphatase non-receptor type substrate 1 (Homo sapiens) + Leukocyte surface antigen CD47 (Homo sapiens); experiment: CD47-SIRPalpha protein protein interaction - HTRF assay qHTS validation (AID 1347058; active = well fitted curve in the direction sought with a large enough effect in the signal ratio, not every such curve was filed as active; the % refers to the signal ratio;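 note: recombinant soluble extracellular CD47 with His tag and biotinylated SIRPalpha domains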)
# Outline: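 TR-FRET read (Ch1/Ch2 ratio) of soluble extracellular CD47 and Avi-biotinylated SIRPalpha domains in PBS pH 7.4 with 0.05% IGEPAL; 7-point compound titration. Sequential 30 min room-temperature steps; non-biotinylated SIRPalpha as control inhibitor.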
# [4] = target: T1, Tyrosine-protein phosphatase non-receptor type substrate 1 (Homo sapiens) + Leukocyte surface antigen CD47 (Homo sapiens); experiment: CD47-SIRPalpha protein protein interaction - Alpha assay qHTS validation (AID 1347059);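 note: bead proximity luminescence from CD47 binding SIRPalpha after compound preincubation with SIRPalpha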
# Outline: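 Binding is measured by AlphaScreen proximity: Ni-NTA acceptor beads capture His-CD47, streptavidin donor beads capture biotin-SIRPalpha. Each of three additions (SIRPalpha with compound, CD47, beads) incubates 30 min at room temperature protected from light.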
# [5] = target: Parathyroid hormone/parathyroid hormone-related peptide receptor (Homo sapiens) (UniProt Q03431); experiment: qHTS for PTHR1 Agonists: Optimization Screen against the NCGC LOPAC library (AID 1347079);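 note: GloSensor cAMP luminescence in HEK-293 GP2 cells expressing human PTHR1 with IBMX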
# Parathyroid hormone/parathyroid hormone-related peptide receptor (Homo sapiens), sequence (Q03431 whole entry, looked up): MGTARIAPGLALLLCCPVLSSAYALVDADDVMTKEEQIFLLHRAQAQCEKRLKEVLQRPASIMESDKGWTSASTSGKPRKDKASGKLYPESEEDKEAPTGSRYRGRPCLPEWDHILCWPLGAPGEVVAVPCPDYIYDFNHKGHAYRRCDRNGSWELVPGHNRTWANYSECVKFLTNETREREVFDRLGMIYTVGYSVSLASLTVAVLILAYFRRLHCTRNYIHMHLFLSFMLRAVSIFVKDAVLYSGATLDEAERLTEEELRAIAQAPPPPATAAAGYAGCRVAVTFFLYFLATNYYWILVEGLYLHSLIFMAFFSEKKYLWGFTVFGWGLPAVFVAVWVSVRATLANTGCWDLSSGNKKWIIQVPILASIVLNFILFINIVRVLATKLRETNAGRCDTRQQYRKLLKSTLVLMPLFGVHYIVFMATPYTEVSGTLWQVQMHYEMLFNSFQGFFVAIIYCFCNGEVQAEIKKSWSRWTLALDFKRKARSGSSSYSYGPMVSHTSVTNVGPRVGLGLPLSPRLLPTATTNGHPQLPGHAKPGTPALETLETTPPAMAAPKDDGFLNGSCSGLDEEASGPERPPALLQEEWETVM
# Outline: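 Agonist readout: GloSensor cAMP luminescence, read after 15 min at room temperature. HEK-293-derived GP2 line carries PTHR1; compounds tested as a titration for 1 hr at 37C in presence of IBMX. M-PTH (1-15) served as control.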
# [6] = test system: Zika virus NS2B-NS3 protease (unlinked); experiment: Optimization of GU AMC qHTS for Zika virus inhibitors: Unlinked NS2B-NS3 protease assay (AID 1347151); note: nearly all actives have a fitted effect of over 80% in size; note: potency is the fitted concentration of half-maximal effect
# Outline: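 Fluorescence gain (340/450 nm) over 15 min at room temperature, ~20% conversion, gave percent inhibition fitted to a 4-parameter Hill equation; enzyme was unlinked NS2B-NS3 (25 nM final), pH 8.0 Tris buffer.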
# [7] = test system: Zika virus NS2B-NS3 protease; experiment: Primary screen GU AMC qHTS for Zika virus inhibitors (AID 1347154); note: nearly all actives have a fitted effect of over 70% in size; note: potency is the fitted concentration of half-maximal effect
# Outline: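 Fluorogenic AMC-substrate cleavage by noncovalent NS2B-NS3 protease complex (25 nM, pH 8.0 Tris buffer with Tween 20) followed for 15 minutes at room temperature (~20% conversion). Percent inhibition from ex340/em450 signal change, fitted by 4-parameter Hill equation.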
# [8] = target: Lysine-specific demethylase 5B (Homo sapiens) (UniProt Q9UGL1); experiment: Optimization screen for KDM5B Histone Demethylases FDH coupled qHTS against the LOPAC library (AID 1347166); details: KDM5B demethylation, FDH-coupled NADH fluorescence (FDH is formaldehyde dehydrogenase); at 57.5 µM (top of the series)
# Lysine-specific demethylase 5B (Homo sapiens), sequence (Q9UGL1 whole entry, looked up): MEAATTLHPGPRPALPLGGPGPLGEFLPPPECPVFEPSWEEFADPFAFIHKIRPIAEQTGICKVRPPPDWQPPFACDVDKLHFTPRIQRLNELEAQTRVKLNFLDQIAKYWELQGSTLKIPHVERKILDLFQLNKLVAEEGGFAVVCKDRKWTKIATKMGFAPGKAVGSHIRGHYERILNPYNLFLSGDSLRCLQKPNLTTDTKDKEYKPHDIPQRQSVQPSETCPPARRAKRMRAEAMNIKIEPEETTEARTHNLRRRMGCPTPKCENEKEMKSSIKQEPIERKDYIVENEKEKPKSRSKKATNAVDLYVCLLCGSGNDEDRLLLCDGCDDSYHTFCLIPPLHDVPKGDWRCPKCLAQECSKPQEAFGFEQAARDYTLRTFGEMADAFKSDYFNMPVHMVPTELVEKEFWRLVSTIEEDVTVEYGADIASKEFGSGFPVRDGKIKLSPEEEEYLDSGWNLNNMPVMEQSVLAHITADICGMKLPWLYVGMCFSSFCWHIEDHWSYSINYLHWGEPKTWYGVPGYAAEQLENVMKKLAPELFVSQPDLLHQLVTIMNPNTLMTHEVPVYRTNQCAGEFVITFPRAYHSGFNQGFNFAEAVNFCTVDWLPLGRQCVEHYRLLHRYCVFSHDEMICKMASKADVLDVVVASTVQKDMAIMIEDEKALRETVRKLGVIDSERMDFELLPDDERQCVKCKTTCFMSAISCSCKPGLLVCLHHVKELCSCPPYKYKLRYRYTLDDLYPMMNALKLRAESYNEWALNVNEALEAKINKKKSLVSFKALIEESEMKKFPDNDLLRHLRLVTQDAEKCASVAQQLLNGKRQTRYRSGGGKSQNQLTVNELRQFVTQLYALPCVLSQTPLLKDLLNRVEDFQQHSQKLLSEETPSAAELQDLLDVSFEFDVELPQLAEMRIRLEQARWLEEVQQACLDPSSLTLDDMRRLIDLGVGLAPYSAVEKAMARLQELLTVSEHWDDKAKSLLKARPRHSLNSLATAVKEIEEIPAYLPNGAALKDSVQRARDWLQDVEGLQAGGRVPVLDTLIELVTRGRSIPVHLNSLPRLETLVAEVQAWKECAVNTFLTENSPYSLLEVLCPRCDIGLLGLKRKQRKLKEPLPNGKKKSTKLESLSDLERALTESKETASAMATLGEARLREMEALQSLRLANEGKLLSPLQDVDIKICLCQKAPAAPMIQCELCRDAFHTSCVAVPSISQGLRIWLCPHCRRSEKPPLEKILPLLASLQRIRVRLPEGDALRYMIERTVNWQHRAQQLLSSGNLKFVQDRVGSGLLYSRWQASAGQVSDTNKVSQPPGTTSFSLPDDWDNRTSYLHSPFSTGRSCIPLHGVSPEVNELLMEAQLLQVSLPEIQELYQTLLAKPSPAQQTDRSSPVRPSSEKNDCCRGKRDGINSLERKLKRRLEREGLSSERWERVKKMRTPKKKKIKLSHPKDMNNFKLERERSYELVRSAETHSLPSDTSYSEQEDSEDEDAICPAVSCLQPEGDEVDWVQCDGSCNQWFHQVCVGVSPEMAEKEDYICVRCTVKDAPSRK
# Outline: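 KDM5BDeltaAP (200nM final) preincubated 10 min with compound, then 12.5uM H3K4Me3, 25uM a-ketoglutarate, ascorbate, Fe(II), NAD+ and FDH added; 50mM HEPES pH 7.5, 0.01% Tween-20. NADH fluorescence (340/450 nm) change over 30 min, room temperature.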
# [9] = target: N-terminal Xaa-Pro-Lys N-methyltransferase 1 (Homo sapiens) (UniProt Q9BV86); experiment: qHTS Assay for Inhibitors of N-terminal methyltransferase 1 (NTMT1): LOPAC validation of the NTMT1 SAHH-coupled ThioGlo3 Assay (AID 1347143);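 note: SAH from peptide methylation measured as thiol fluorescence via SAHH coupling and ThioGlo3; nearly all actives have a fitted effect of over 70% in size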; note: potency is the fitted concentration of half-maximal effect
# N-terminal Xaa-Pro-Lys N-methyltransferase 1 (Homo sapiens), sequence (Q9BV86 whole entry, looked up): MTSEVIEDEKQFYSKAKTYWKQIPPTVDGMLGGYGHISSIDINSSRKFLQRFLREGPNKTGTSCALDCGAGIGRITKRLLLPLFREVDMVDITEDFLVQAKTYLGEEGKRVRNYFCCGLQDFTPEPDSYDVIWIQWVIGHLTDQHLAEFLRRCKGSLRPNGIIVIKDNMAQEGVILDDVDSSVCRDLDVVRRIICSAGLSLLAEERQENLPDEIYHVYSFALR
# Outline: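 Inhibition of NTMT1 methylation of peptide SPKRIA is followed by converting SAH with SAHH and labelling the released thiol with ThioGlo3. Plates are read at 340/450nm before and 30 min after reagent addition, both at room temperature.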
# [10] = test system: Zika virus NS2B-NS3 protease (linked construct); experiment: Confirmatory screen NINDS AMC qHTS for Zika virus inhibitors (AID 1347152); note: potency is the fitted concentration of half-maximal effect; nearly all actives have a fitted effect of over 70% in size
# Outline: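 IC50s from 4-parameter Hill fits of percent inhibition, based on AMC fluorescence gain (340/450 nm) over 15 min with 10 microM Bz-Nle-KRR-AMC. Enzyme: 1 nM linked NS2B-NS3 in Tris-HCl pH 8.0; 15-min compound preincubation.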
# [11] = test system: Zika virus NS2B-NS3 protease (unlinked complex); experiment: Confirmatory screen GU AMC qHTS for Zika virus inhibitors (AID 1347153); note: nearly all actives have a fitted effect of over 70% in size
# Outline: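 Unlinked enzyme 25 nM, Tris pH 8.0/0.01% Tween 20; cpd 15 min RT, dark; + AMC substrate 10 µM (Km 18.3 µM); 340/450 nm read at t0 and 15 min; % inhibition → 4-param fit.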
# [12] = HepG2 cells viability qHTS for Zika virus inhibitors (AID 1347168)
# Outline: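 Compounds were tested in concentration series on cells grown in DMEM containing 4% FBS. After 24 to 48 hours, cellular ATP was measured by luminescence with CellTiter Glo.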
# [13] = Confirmatory screen NINDS Rhodamine qHTS for Zika virus inhibitors (AID 1347161); note: potency is the fitted concentration of half-maximal effect; nearly all actives have a fitted effect of over 60% in size
# Outline: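 Purified linked NS2B-NS3 protease (NS2B hydrophilic domain joined to NS3 protease by flexible linker), 25 nM in 10 mM Tris-HCl pH 8.0, 0.01% Tween 20. Compounds titrated, 15 min preincubation at room temperature; 1.5 microM Rhodamine110 substrate, FITC fluorescence change over 15 min.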
Compound,Potency [1],Potency [2],outcome [3],Potency [4],Potency [5],Potency [6],Potency [7],"activity, negative = inhibition [8] [%]",Potency [9],Potency [10],Potency [11],outcome [12],Potency [13]
Nc1ccc(CCNc2ncnc3c2ncn3C2OC(CO)C(O)C2O)cc1 (stereo not given),inactive,inactive,inactive,inactive,inactive,inactive,inactive,-7.72,,,,,
CC(=O)NNC(=O)N1Cc2ccccc2Oc2ccc(Cl)cc21,inactive,inactive,inactive,inactive,inactive,,inactive,-5.14,inactive,,,,
COc1ccc(C(=O)NCc2cccnc2)cc1C(=O)NCc1cccnc1,inactive,inactive,inactive,inactive,inactive,,,-3.95,inactive,,,,
NC(=O)CNCCC(c1ccccc1)c1ccccc1,inactive,inactive,inactive,inactive,inactive,inactive,,2.72,inactive,,,,
CCC1(O)CC2CN(CCc3c([nH]c4ccccc34)[C@@](C(=O)OC)(c3cc4c(cc3OC)N(C=O)C3[C@]45CCN4CC=C[C@@](CC)([C@@H](OC(C)=O)[C@]3(O)C(=O)OC)[C@H]45)C2)C1 (stereo not given in full),inactive,inactive,inactive,inactive,inactive,inactive,,,,,,,
O=c1[nH]c2cc(Cl)ccc2c(O)c1-c1ccc(Oc2ccccc2)cc1,inactive,inactive,inactive,inactive,inactive,,,-28.1,inactive,,,,
NC1(C(=O)O)CCc2cc(C(=O)O)ccc21 (stereo not given),inactive,inactive,inactive,inactive,inactive,,inactive,,50.1 µM (active),,,,
CNC(=O)c1cc2c(cn1)[nH]c1ccccc12,inactive,inactive,inactive,inactive,inactive,,21.2 µM (active) and 18.9 µM (active),,56.2 µM (active),24.1 µM (active),inactive,inactive,
CC1=C(C(=O)O)N2C(=O)[C@@H](NC(=O)C(N)C3=CCC=CC3)[C@H]2SC1 (stereo not given in full),inactive,inactive,inactive,inactive,inactive,,,-22.8,inactive,,,,
O=C(OCCN1CCOCC1)C1(c2ccccc2)CCCCC1,inactive,inactive,inactive,inactive,inactive,inactive,inactive,-17.1,,,,,
Nc1ncnc2c1ncn2C1CCCO1 (stereo not given),inactive,inactive,inactive,inactive,inactive,,inactive,-7.06,inactive,,,,
N=C(N)c1ccc(OCCCCCOc2ccc(C(=N)N)cc2)cc1 (tested in a mixture with another compound),inactive,inactive,inactive,inactive,inactive,,,-13.6,20 µM (active),,,,
CCCCS(=N)(=O)CC[C@H](N)C(=O)O (stereo not given in full),inactive,inactive,inactive,inactive,inactive,inactive,,-2.9,inactive,,,,
CNCCNS(=O)(=O)c1cccc2cnccc12,inactive,inactive,inactive,inactive,inactive,inactive,inactive,-11.7,,,,,
C[C@H]1CC2C3CCC4=CC(=O)C=C[C@]4(C)[C@@]3(Cl)[C@@H](O)C[C@]2(C)[C@@]1(O)C(=O)CO (stereo not given in full),inactive,inactive,inactive,inactive,inactive,,,-1.11,inactive,,,,
c1ccc2c(c1)CC(N1CCN(c3cccc4c3OCCO4)CC1)C2,inactive,inactive,inactive,inactive,inactive,,,-5.51,inactive,,,,
CCCCCCCCCCC(C)(C)C(=O)Nc1c(OC)cc(OC)cc1OC,inactive,inactive,inactive,inactive,inactive,,inactive,-22.8,inactive,,,,
CCCOC(=O)c1c(-c2ccccc2)nc(CC)c(C(=O)SCC)c1CCC,inactive,inactive,inactive,inactive,inactive,,,-14.4,inactive,,,,
CSc1nc(N)c2ncn([C@@H]3O[C@H](COP(=O)(O)OP(=O)(O)O)C(O)[C@H]3O)c2n1 (stereo not given in full),inactive,inactive,inactive,inactive,inactive,inactive,,,,,,,
O=c1onc2n1-c1cc(Br)ccc1OC2,inactive,inactive,inactive,inactive,inactive,inactive,,-6.75,inactive,,,,
CC(N)=O,inactive,inactive,inactive,inactive,inactive,inactive,,-7.02,inactive,,,,
N[C@H](C(=O)O)[C@H](O)C(=O)O,inactive,inactive,inactive,inactive,inactive,,inactive,-0.47,inactive,,,,
CCCC[C@@]1(C2CCCC2)Cc2cc(OCC(=O)O)c(Cl)c(Cl)c2C1=O,inactive,inactive,inactive,inactive,inactive,,,-4.31,inactive,,,inactive,7.82 µM (active)
O=c1[nH]c2ccccc2c2ccccc12,inactive,inactive,inactive,inactive,inactive,26.7 µM (active),inactive,,,,,,
CCN(CC)CCOC(=O)c1cc(Cl)c(N)cc1OC,inactive,inactive,inactive,inactive,inactive,inactive,inactive,-9.27,,,,,
